Tg IFNy HTS: T. gondii growth inhibition with IFN-gamma, primary screen, cell-based | Toxoplasma gondii growth in IFN-gamma-treated host cells; active compounds read low | activity change, negative = inhibition, % (concentration not given with the values) | hit rate 3.8% among 69,000; in the data active means activity change below about -70%, passing the limit was not always enough;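 further: host cells are HeLa cells infected with Toxoplasma gondii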
* = called active by the depositor; i = inactive; ! = not active in a repeat. The entries come from a sample that favours hits as a whole.

SMILES	Tg IFNy HTS
Cc1cc(C)c2c(c1)CC(C)(C)c1[nH]c(-c3ccc(Cl)cc3Cl)nc1-2	-71.2*
Cc1cccc(-c2nnc(-c3nc(N4CCOCC4)c4ccccc4n3)o2)c1	i
COc1cccc(C(=O)Nc2ccc(-c3nc(Cn4nc(C)cc4C)c(C)o3)cc2)c1	-62.4
Cc1ccc(CN2CCc3c(C(=O)N4CCOCC4)n[nH]c3C2)s1	-2.9
CN(C)[C@@H]1CN(S(=O)(=O)c2cccc(F)c2)[C@H]2COC[C@@H]12	0.6
CO[C@@H]1CN(C)C(=O)c2cc(NC(=O)c3ccc(F)cc3)ccc2OC[C@@H](C)N(C(=O)CC2CC2)C[C@H]1C	38.7
CCC1C(=O)N=C(SCC(=O)NCc2ccccc2)NC1=O (configuration not stated)	-6.9
COc1c(Cl)cc(Cl)cc1C(=O)N1CC[C@H](O)[C@@H](O)C1	4.9
CCc1cc(C(=O)Cc2nc3ccccc3s2)c(O)cc1O	95.6
C[C@]12CC[C@@H]3c4ccc(O)cc4CC[C@H]3[C@@H]1CC[C@@H]2OC(=O)CCC(=O)O	1.5
Cc1cc(C(=O)Nc2ccc(-c3nc(Cn4cccn4)c(C)o3)cc2)no1	-92.7*
Cc1noc(C)c1C(=O)NCc1ccc2c(c1)OCO2	-39.7
CCc1ccccc1NC(=O)c1nnn(Cc2nc(-c3cc(Br)ccc3OC)oc2C)c1C	55.5
Cc1onc(-c2ccccc2)c1NC(=O)NCc1csc(-c2cccs2)n1	7.4
OCCOCCN1CCN(C2=Nc3ccccc3Sc3ccccc32)CC1	-4.5
CNC(=O)CN1CCOCC12CCN(c1ccc(C#N)cc1)CC2	94.9
C[C@@H]1CN([C@@H](C)CO)C(=O)c2cccc(NS(C)(=O)=O)c2O[C@@H]1CN(C)Cc1ccc(-c2ccccc2)cc1	-1.4
Clc1cccc(-c2nnc(-c3nc(NCCC4=CCCCC4)c4ccccc4n3)o2)c1	-83.0*
COc1ccccc1CNC(=O)Cn1c(=O)cc(-c2nc(C)no2)c2ccccc21	11.9
CC(=O)O[C@@]12CO[C@@H]1C[C@H](O)[C@@]1(C)C(=O)[C@H](O)C3=C(C)[C@@H](OC(=O)[C@H](O)[C@@H](NC(=O)OC(C)(C)C)c4ccccc4)C[C@@](O)([C@@H](OC(=O)c4ccccc4)C12)C3(C)C (some centres not stated)	-82.8*
C[C@]12CCC3c4ccc(O)cc4CCC3C1C[C@@H](O)[C@@H]2O (some centres not stated)	-4.0
CC(Nc1ncnc2ccccc12)c1ccccc1 (configuration not stated)	-93.4*
COc1ccc(-c2nc(NCC3CCN(Cc4cccc(C)c4)CC3)c3ccccc3n2)cc1	-36.0
CC(C)(C)c1ccc(C(=O)N2CCN(C(=O)c3ccc(C(C)(C)C)cc3)CC2)cc1	-49.3
CSCC1CN(/N=C/c2ccc([N+](=O)[O-])o2)C(=O)O1 (configuration not stated)	13.9
SMILES	Tg IFNy HTS
COc1ccccc1Cc1nnc(NC(=O)CCc2c(C)nn3cnnc3c2C)s1	-14.4
Oc1cc(-c2csc3ccccc23)cc2c1OCCN(CCn1cncn1)C2	-32.1
CCCn1c(=O)c(-c2nc(-c3ccc(OC)cc3OC)no2)c(O)c2ccccc21	-1.6
Cc1ccc(-c2nnc(-c3nc(NCc4ccc(F)cc4)c4ccccc4n3)o2)cc1	15.2
C=CCOc1ccc(CNc2ccc3[nH]c(=O)[nH]c3c2)cc1OC	-8.6
Cc1ccc(C)c(NC(=O)Cn2ncc3c(N4CCN(c5ccccc5)CC4)ncnc32)c1	-39.0
CCN(CC)C(=O)Cn1nc2c(C)cc3ccc(OC)cc3n2c1=O	-8.7
Cc1oc(-c2cccc(C(F)(F)F)c2)nc1CN(C)Cc1cnc(N)nc1	-2.4
Nc1nccc2c1ncn2[C@@H]1O[C@H](CO)C(O)C1O (some centres not stated)	-3.5
Cc1nc2nnc3ccc(C(=O)N(C)Cc4ccccn4)cc3c2n1CC1CCCO1 (configuration not stated)	100.5
CCOc1ccccc1-c1nc(Cn2nnc(C(=O)Nc3c(C)cc(C)cc3C)c2C)c(C)o1	161.9
Clc1ccccc1CNc1nc(-c2nnc(-c3ccccc3)o2)nc2ccccc12	-48.7
CC(=O)O[C@@]12CO[C@@H]1C[C@H](O)[C@@]1(C)C(=O)[C@H](O)C3=C(C)[C@@H](OC(=O)[C@H](O)[C@@H](NC(=O)OC(C)(C)C)c4ccccc4)C[C@@](O)([C@@H](OC(=O)c4ccccc4)[C@H]21)C3(C)C	-72.3*!
CCOC(=O)Cn1nnc(-c2ccc(C(F)(F)F)cn2)n1	22.2
COC(=O)c1cc2c([nH]c3ccccc32)c(C(F)(F)F)n1	67.0
CCn1cncc1CNC(=O)c1csc2nc(-c3cccc(OC)c3)cn12	1.8
CC(C)(C)c1csc(NC(=O)Nc2ccc(Cl)cc2)n1	-102.6*
O=C(c1ccc(Nc2nccc(-c3cc4ccccc4s3)n2)cc1)N1CCC(N2CCCC2)CC1	-70.6*
COc1ccc(C#Cc2ccc([C@@H]3[C@H](CO)N4C(=O)CN(C(=O)NC(C)C)C[C@@H]34)cc2)cc1	-37.0
CC[C@H]1N(S(=O)(=O)c2cn(C)cn2)CCC[C@@]12CCC(=O)N2C	-39.7
COc1ccc(CCNc2nc(SCc3cc(=O)n4cc(Cl)ccc4n3)nc3ccccc23)cc1OC	17.3
N#C[C@@H]1[C@@H](c2ccccc2C2=CCCCC2)[C@@H](CO)N1S(=O)(=O)c1ccccc1	-31.1
Cc1cccc(C(=O)NCCc2sc(-c3ccccc3)nc2C)c1	425.7
Cc1cc(C)n(-c2ncnc3c2nnn3Cc2ccccc2Cl)n1	-56.0
CCN1c2cc(C)ccc2-n2cccc2C12CCN(C(=O)Nc1ccccc1OC)CC2	-88.2*
SMILES	Tg IFNy HTS
Cc1nc(CC2CCCN(S(=O)(=O)c3cn(C)cn3)C2)cc(Nc2ncc(C)s2)n1 (configuration not stated)	-97.5*
Cc1ccc2c(c1)C(=O)CC1(CCN(C(=O)C3CCCC3)CC1)O2	-4.2
Cc1ccsc1CN1CC[C@]2(C1)C(=O)NC[C@@H]2COc1cccnc1	-37.0
COc1ccc(-c2ccc([C@H]3[C@@H](C#N)N(C(=O)NC(C)C)[C@H]3CO)cc2)cc1	-75.7*
Cc1ccc2c(c1)c(CNC(C)CCn1cccn1)nn2C (configuration not stated)	-6.8
Cc1cccc(-c2nc(Cn3nnc(-c4nc(-c5ccc(OC(C)C)cc5)no4)c3C)c(C)o2)c1	-51.5
CCn1cncc1C(=O)Nc1nc(-c2ccc(OC)c(OC)c2)cs1	-19.1
CCCn1nnnc1NCc1cc(Cl)c(OCc2cccs2)c(OC)c1	-52.6
COCCNC(=O)c1nc(Nc2cccc(C)c2)c2ccccc2n1	-32.6
C#C[C@]1(O)CC[C@@H]2C3[C@H](C)CC4=C(CCC(=O)C4)[C@H]3CC[C@@]21C (some centres not stated)	2.8
Nc1nc(Nc2ccc3c(c2)CC[C@@H](N2CCCC2)CC3)nn1-c1cc2c(nn1)-c1ccccc1CCC2	-76.4*
O=C(CCC1CCCC1)N1CCc2c([nH]c3ccccc23)C1c1cccnc1 (configuration not stated)	103.9
Cc1cnn(Cc2nc(-c3ccc(NC(=O)c4cc(C)on4)cc3)oc2C)c1	-95.0*
Cc1ccc(N2CCC[C@]3(C(=O)O)CN(CCN(C)C)C[C@H]3C2)nn1	-50.1
Cc1ccc(-c2nc(CN3CCN(C(=O)Nc4cc(Cl)ccc4C)CC3)c(C)o2)cc1	0.3

Screening data as filed in PubChem BioAssay.
